Active and inactive are the calls of the source.
Experiments:
[1] = tested on: PRMT1 (protein arginine N-methyltransferase 1); experiment: small molecules binding arginine methyltransferase PRMT1 – biochemical, small-molecule microarray, 635 nm fluorescence, primary screen (AID 1088); conditions: higher = more signal;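 further: binding of Prmt1 protein to compounds spotted on small-molecule microarray slides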
[2] = growth effects on S. cerevisiae YJM789 – YJM789 clinical isolate, OD600, 24 h, basal, primary screen (AID 1089); conditions: higher = more signal, called active from +8 up or from −8 down;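 further: growth of clinical yeast isolate S. cerevisiae YJM 789 seeded 1000 cells per well; test concentration not given here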
[3] = S. pombe growth modifiers, basal conditions – strain 972, OD600, 24 h, no modulator, primary screen (AID 1090);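 further: basal condition with compound alone and no growth modifier present; test concentration not given here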; conditions: S. pombe 972 growth, higher = more signal, called active from +8 up or from −8 down
[4] = budding yeast growth modifiers under rapamycin – strain BY4716, OD600, 96 h, primary screen (AID 1091); further: test concentration not given here; conditions: S. cerevisiae BY4716 + rapamycin, higher = more signal, called active from +8 up or from −8 down
[5] = molecular target: Torsin-1A-interacting protein 2 (Homo sapiens) (UniProt Q8NFQ8); experiment: small molecules binding lysate-expressed LULL1 – cell lysate, human LULL1 lysate, 635/667 nm fluorescence, primary screen (AID 1092); conditions: small-molecule microarray, hLULL1 lysate binding, 635 nm fluorescence; higher = more signal;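 further: probe is lysate of COS7 cells overexpressing human LULL1; score merges per-feature 667 nm fluorescence with signal-to-noise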
Torsin-1A-interacting protein 2 (Homo sapiens), sequence (Q8NFQ8 whole entry, looked up): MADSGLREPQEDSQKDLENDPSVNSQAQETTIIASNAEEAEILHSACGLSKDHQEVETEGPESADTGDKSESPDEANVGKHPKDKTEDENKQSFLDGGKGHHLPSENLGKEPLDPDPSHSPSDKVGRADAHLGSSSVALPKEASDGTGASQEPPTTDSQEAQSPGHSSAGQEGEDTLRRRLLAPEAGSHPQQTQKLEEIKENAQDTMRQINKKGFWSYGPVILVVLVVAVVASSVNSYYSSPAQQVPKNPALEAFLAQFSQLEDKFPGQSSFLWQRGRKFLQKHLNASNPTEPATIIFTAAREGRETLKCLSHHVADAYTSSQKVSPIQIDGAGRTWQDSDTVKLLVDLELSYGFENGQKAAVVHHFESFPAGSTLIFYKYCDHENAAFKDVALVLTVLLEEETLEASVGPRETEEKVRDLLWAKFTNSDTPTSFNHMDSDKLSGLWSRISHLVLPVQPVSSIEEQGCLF

[6] = optical density change of DRC41 E. coli – strain DRC41, OD650, 24 h, E. coli filamentation project, primary screen (AID 1093);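 further: MC1000 strain lacking acrAB efflux and sulA so SOS filamentation is blocked; test concentration not given here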; conditions: E. coli DRC41 growth, higher = more signal, called active from +8 up or from −8 down
[7] = probe aLefty2 binding to arrayed compounds – biochemical, biotinylated probe, 635/667 nm fluorescence, primary screen (AID 1094); conditions: small-molecule microarray, higher = more signal;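 further: score merges spot fluorescence near 667 nm with spot signal-to-noise ratio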
[8] = tested on: Noggin (protein binding on small-molecule microarray); experiment: small molecules binding Noggin protein – biochemical, 635/667 nm fluorescence, primary screen (AID 1095); conditions: 635 nm fluorescence, higher = more signal;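 further: score merges 667 nm feature fluorescence with signal to noise over triplicate slides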
[9] = molecular target: Neurogenic locus notch homolog protein 3 (Homo sapiens) (UniProt Q9UM47); experiment: small molecules binding NOTCH3 protein – biochemical, 635/667 nm fluorescence, primary screen (AID 1096); conditions: small-molecule microarray, 635 nm fluorescence, higher = more signal
Neurogenic locus notch homolog protein 3 (Homo sapiens), sequence (Q9UM47 whole entry, looked up): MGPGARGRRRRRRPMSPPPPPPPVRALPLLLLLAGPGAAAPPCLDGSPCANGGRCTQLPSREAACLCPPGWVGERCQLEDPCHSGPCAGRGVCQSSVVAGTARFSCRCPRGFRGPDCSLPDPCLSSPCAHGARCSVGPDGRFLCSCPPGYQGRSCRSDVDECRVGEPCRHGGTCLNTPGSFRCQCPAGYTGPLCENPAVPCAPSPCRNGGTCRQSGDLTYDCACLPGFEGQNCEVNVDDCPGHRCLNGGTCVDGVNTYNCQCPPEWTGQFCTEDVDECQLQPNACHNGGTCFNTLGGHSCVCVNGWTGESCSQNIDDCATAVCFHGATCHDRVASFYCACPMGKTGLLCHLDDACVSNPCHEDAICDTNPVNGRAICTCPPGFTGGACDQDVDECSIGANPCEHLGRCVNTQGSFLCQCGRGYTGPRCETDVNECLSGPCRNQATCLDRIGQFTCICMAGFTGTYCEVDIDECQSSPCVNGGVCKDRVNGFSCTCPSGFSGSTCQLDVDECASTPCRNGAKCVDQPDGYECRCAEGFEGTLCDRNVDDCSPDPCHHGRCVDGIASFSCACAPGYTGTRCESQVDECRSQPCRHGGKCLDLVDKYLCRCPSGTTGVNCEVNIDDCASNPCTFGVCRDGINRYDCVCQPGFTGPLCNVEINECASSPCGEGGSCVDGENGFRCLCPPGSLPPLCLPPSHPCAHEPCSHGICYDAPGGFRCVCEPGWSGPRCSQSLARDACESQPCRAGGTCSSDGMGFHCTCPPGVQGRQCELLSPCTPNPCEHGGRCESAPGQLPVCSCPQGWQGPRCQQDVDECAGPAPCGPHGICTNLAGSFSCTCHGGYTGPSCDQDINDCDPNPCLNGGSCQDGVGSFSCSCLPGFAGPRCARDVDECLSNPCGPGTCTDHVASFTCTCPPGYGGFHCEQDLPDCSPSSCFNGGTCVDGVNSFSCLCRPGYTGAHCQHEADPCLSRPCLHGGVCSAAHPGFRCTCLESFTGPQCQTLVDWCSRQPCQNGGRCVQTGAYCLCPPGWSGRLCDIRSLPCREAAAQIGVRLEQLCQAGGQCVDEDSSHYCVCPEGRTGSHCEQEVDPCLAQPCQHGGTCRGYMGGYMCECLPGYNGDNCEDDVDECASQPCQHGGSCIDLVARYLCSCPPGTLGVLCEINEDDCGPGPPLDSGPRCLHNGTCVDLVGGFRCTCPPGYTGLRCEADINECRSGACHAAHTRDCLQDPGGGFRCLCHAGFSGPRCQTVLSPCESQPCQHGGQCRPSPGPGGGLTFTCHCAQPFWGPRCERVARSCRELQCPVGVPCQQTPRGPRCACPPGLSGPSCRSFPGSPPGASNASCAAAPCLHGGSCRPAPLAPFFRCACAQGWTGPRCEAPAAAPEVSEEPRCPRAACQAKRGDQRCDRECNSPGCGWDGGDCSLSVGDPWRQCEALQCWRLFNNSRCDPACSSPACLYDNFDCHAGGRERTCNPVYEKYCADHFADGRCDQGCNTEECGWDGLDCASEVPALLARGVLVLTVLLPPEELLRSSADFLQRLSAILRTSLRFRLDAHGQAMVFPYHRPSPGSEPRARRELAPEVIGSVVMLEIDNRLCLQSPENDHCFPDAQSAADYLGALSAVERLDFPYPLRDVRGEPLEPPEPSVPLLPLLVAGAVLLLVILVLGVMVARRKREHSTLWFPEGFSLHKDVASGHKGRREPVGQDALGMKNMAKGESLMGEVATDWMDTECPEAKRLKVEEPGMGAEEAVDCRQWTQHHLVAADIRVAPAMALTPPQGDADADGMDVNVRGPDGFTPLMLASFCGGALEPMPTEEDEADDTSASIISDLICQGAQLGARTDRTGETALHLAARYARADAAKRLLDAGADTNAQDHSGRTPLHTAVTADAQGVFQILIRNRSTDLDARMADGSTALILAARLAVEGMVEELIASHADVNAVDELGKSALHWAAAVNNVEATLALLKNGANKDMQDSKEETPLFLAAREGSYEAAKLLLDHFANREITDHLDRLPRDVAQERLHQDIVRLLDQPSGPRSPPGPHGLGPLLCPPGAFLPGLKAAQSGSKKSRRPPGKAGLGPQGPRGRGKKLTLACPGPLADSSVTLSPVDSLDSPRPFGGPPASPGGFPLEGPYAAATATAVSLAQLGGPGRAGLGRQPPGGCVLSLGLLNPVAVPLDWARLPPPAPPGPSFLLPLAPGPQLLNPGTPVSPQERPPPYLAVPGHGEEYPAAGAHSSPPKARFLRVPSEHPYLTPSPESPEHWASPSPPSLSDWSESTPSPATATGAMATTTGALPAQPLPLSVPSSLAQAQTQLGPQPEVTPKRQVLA

[10] = probe aEGFR binding to arrayed compounds – biochemical, biotinylated probe, 635/667 nm fluorescence, primary screen (AID 1097); conditions: small-molecule microarray, higher = more signal;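 further: probe is a biotinylated anti-EGFR antibody binding compounds printed on slides; score combines fluorescence near 667 nm and signal to noise of each spot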
[11] = tested on: Plasmodium falciparum Sir2 (PF13_0152, Sir2A); experiment: Plasmodium falciparum Sir2A binding compounds – biochemical, small-molecule microarray, 635 nm fluorescence, primary screen (AID 1098); conditions: fluorescence 635 nm, higher = more signal;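 further: score merges spot fluorescence intensity with its signal-to-noise ratio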
[12] = probe aDKK1 binding to arrayed compounds – biochemical, biotinylated probe, 635/667 nm fluorescence, primary screen (AID 1099); conditions: small-molecule microarray, higher = more signal;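 further: score merges 667nm spot fluorescence with signal to noise across triplicate slides; reference of the scale not given here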
[13] = probe aCHRDL2 binding to arrayed compounds – biochemical, biotinylated probe, 635/667 nm fluorescence, primary screen (AID 1100); conditions: small-molecule microarray, higher = more signal
[14] = change in splice reporter luminescence, either direction, cell-based, HEK293, spliceosome inhibition project, primary screen (AID 1101); conditions: HEK293 splicing luciferase reporter, 24 h, higher = more signal, called active from +8 up or from −8 down;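 further: HEK293 cells carrying a splicing-competent luciferase reporter gene; test concentration not given here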
[15] = molecular target: Fibroblast growth factor 10 (Homo sapiens) (UniProt O15520); experiment: compounds binding fibroblast growth factor 10 – biochemical, small-molecule microarray, 635 nm fluorescence, primary screen (AID 1102); conditions: FGF10 binding, fluorescence 635 nm, higher = more signal
Fibroblast growth factor 10 (Homo sapiens), sequence (O15520 whole entry, looked up): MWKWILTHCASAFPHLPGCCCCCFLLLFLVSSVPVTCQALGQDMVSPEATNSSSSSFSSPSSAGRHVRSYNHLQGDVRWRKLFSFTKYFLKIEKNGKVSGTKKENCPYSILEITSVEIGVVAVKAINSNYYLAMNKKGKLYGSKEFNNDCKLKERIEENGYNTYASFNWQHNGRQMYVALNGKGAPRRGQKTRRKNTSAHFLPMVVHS

[16] = tested on: glycogen synthase kinase-3 (GSK3A per assay name; protocol says GSK3B); experiment: compounds binding glycogen synthase kinase-3 – biochemical, small-molecule microarray, 635 nm fluorescence, GSK3A, primary screen (AID 1103); conditions: fluorescence 635 nm, higher = more signal; further: the record names both GSK3A and GSK3B
[17] = molecular target: Epidermal growth factor receptor (Homo sapiens) (UniProt P00533); experiment: compounds binding epidermal growth factor receptor – biochemical, small-molecule microarray, 635 nm fluorescence, primary screen (AID 1104); conditions: EGFR binding, higher = more signal;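 further: score merges 667 nm emission intensity with spot signal to noise over triplicate slides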
Epidermal growth factor receptor (Homo sapiens), sequence (P00533 whole entry, looked up): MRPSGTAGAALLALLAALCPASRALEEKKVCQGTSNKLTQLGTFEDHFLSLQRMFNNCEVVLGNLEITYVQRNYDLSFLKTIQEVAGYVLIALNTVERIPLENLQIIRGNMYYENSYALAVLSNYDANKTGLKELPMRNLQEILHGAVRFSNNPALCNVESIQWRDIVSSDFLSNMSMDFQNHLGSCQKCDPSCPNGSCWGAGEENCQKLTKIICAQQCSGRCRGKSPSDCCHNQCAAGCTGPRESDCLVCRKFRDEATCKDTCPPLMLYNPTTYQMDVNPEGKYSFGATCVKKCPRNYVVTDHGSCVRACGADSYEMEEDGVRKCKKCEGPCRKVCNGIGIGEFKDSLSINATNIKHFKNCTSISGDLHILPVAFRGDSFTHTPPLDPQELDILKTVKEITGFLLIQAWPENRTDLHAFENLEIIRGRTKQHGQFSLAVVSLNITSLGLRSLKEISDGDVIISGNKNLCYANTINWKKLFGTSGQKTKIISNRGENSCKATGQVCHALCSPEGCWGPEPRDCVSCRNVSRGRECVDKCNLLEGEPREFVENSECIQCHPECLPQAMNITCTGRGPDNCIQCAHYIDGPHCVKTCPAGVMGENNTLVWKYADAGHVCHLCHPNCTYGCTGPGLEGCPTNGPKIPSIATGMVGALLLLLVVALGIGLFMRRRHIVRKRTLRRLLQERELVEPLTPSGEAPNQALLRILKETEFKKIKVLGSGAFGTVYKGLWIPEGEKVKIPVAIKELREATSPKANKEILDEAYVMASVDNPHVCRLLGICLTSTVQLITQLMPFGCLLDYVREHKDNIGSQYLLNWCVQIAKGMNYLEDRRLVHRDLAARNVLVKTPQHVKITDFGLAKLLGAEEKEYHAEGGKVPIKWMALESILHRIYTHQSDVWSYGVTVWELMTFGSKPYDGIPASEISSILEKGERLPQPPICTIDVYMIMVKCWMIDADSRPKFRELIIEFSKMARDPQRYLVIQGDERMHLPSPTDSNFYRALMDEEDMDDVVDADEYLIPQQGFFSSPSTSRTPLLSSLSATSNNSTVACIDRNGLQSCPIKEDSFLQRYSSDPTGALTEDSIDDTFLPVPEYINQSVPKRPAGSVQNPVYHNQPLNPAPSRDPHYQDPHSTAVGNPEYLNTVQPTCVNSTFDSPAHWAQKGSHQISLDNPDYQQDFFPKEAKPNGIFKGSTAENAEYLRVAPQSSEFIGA

[18] = molecular target: Follistatin-related protein 3 (Homo sapiens) (UniProt O95633); experiment: compounds binding follistatin-related protein 3 – biochemical, small-molecule microarray, 635 nm fluorescence, primary screen (AID 1105); conditions: FSTL3 binding, higher = more signal;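 further: score merges emission near 667 nm and signal to noise per printed spot across three slides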
Follistatin-related protein 3 (Homo sapiens), sequence (O95633 whole entry, looked up): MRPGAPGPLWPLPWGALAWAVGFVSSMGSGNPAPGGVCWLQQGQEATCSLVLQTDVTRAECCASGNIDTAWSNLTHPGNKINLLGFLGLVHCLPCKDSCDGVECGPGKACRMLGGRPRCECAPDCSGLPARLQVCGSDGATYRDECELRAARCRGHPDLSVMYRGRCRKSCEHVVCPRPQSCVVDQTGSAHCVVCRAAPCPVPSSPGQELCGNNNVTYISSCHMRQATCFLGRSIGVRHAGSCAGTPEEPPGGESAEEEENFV

[19] = molecular target: Dickkopf-related protein 1 (Homo sapiens) (UniProt O94907); experiment: small molecules binding DKK1 protein – biochemical, small-molecule microarray, 635 nm fluorescence scan, primary screen (AID 1106); conditions: higher = more signal;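 further: score merges emission near 667 nm with signal to noise over three replicate slides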
Dickkopf-related protein 1 (Homo sapiens), sequence (O94907 whole entry, looked up): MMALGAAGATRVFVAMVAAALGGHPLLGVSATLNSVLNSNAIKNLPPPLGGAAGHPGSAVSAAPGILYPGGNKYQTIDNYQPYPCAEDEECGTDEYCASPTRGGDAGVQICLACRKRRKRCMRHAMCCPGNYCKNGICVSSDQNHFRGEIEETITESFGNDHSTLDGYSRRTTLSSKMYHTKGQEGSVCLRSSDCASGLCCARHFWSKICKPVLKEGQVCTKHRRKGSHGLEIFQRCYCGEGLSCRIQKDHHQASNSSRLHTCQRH

[20] = tested on: Inhibin beta A chain (activin A); experiment: small molecules binding activin A – biochemical, small-molecule microarray, 635 nm fluorescence scan, primary screen (AID 1107); conditions: INHBA, higher = more signal;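 further: mouse activin A protein probed at 4.33 µg/mL on printed slides; score merges bound-protein fluorescence near 667 nm with spot signal-to-noise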

Row | SMILES | composite z-score [1] | z-score [2] | z-score [3] | z-score [4] | composite z-score [5] | z-score [6] | composite z-score [7] | composite z-score [8] | composite z-score [9] | composite z-score [10] | composite z-score [11] | composite z-score [12] | composite z-score [13] | z-score [14] | composite z-score [15] | composite z-score [16] | composite z-score [17] | composite z-score [18] | composite z-score [19] | composite z-score [20]
1 | COc1cccc([C@H](O)Cn2cc(-c3ccc(CON=C(C)C)cc3)nn2)c1 | 0.0112 | -0.733 (inactive) | 0.16 (inactive) | -0.625 (inactive) | -0.441 | 1.2 (inactive) | -0.0561 | -0.197 | -1.27 | 0.0709 | -0.548 | -0.122 | -0.0514 | 0.62 (inactive) | 0.155 | -0.559 | -0.392 | -0.549 | -0.115 | 0.575
2 | COC(=O)CC=C[C@@H](C)[C@@H](C=NOC[C@@H](C)[C@H](OCc1ccccc1)C(C)C)NS(=O)(=O)c1ccc(C)cc1 | 0.123 | -0.161 (inactive) | 1.53 (inactive) | 0.227 (inactive) | 0.0335 | -1.42 (inactive) | -0.27 | 0.452 | -1.44 | -0.142 | -0.196 | -0.439 | -0.75 | -0.21 (inactive) | -0.714 | -1.15 | -0.0573 | -0.888 | 0.0424 | 0.168
3 | CC(C)CON=C1[C@H]2CCn3c(=O)n(C)c(=O)n3[C@H]2[C@H](O)[C@@H]2O[C@H]12 | -0.117 | 0.0116 (inactive) | -0.08 (inactive) | -0.6 (inactive) | -0.0761 | 0.253 (inactive) | -0.112 | 0.757 | 0.861 | 0.006 | 0.59 | -0.339 | -0.507 | 0.253 (inactive) | 0.401 | 0.481 | 0.377 | 0.703 | 0.708 | 0.283
4 | CCOC(=O)[C@H](CC(C)C)NC(=O)CCC1CC(OC(=O)NCCc2ccc(F)cc2)CC2(CCCC(COC(=O)NCc3cccc(C(F)(F)F)c3)O2)O1 (stereo not given in full) | 1.49 | 0.643 (inactive) | 0.58 (inactive) | 0.603 (inactive) | 1.6 | 1.05 (inactive) | -0.103 | 0.584 | 0.722 | 0.0199 | 0.581 | -0.211 | -0.51 | 0.478 (inactive) | 1.39 | 0.733 | 0.29 | 0.814 | 0.532 | -0.257
5 | COC(=O)[C@H](C)NC(=O)CCC1CC(OC(=O)NCc2ccc3c(c2)OCO3)CC2(CCCC(COC(=O)NCCC(C)C)O2)O1 (stereo not given in full) | 1.55 | -0.916 (inactive) | -0.031 (inactive) | -1.24 (inactive) | 2.28 | 0.861 (inactive) | -0.166 | 0.501 | 0.437 | -0.0858 | 0.624 | -0.076 | -0.434 | 0.0265 (inactive) | 0.412 | 0.69 | 0.0295 | 0.505 | 0.205 | -2.25
6 | CCOC(=O)NN=C1C[C@@H](O)[C@@H](O)[C@@H]2[C@@H]3C(=O)N(CC)C(=O)[C@@H]3CC[C@H]12 | -0.0481 | 0.213 (inactive) | 0.324 (inactive) | 0.71 (inactive) | 0.458 | 0.312 (inactive) | -0.25 | 0.583 | -0.387 | -0.034 | -0.04 | -0.115 | -0.254 | -0.322 (inactive) | 0.125 | -0.256 | 0.283 | -0.188 | 0.191 | -0.145
7 | CCN1C(=O)[C@H]2[C@H]3[C@H](O)[C@H](O)CC(=NO[C@@H](C)c4cc(-c5c(C)cc(C)cc5C)no4)[C@@H]3CC[C@H]2C1=O | 1.55 | -0.393 (inactive) | -1.15 (inactive) | -0.875 (inactive) | 2 | 1.16 (inactive) | -0.0283 | 0.529 | 0.994 | 0.123 | 0.808 | 0.101 | -0.239 | -0.111 (inactive) | 0.841 | 1.24 | 0.451 | 1.18 | 0.647 | -0.989
8 | C[C@@H]1CC[C@H]2C(=O)N3[C@@H](CC[C@@H](C)[C@@H]3c3ccc(Br)cc3)C(=O)N2[C@H]1c1ccc(Br)cc1 | -0.455 | -0.275 (inactive) | -4.1 (inactive) | 0.805 (inactive) | 0.241 | -0.19 (inactive) | -0.0865 | 0.259 | 0.305 | -0.0987 | 0.223 | -0.339 | -0.355 | -0.628 (inactive) | 0.592 | -0.0161 | 0.278 | 0.384 | 0.605 | 0.22
9 | CCOC(=O)[C@H](CC(C)C)NC(=O)CCC1CC(OC(=O)NCCc2ccc(F)cc2)CC2(CCCC(COC(=O)NCc3cccc4ccccc34)O2)O1 (stereo not given in full) | 0.733 | -0.175 (inactive) | -0.421 (inactive) | 0.238 (inactive) | 2.16 | 0.415 (inactive) | -0.181 | 0.261 | -0.773 | -0.0995 | 0.66 | -0.0464 | -0.224 | -1.61 (inactive) | 0.176 | 0.121 | 0.55 | 0.135 | 0.678 | -0.583
10 | O=C1C=C[C@@H](O)[C@@H]2[C@@H]3C(=O)N(Cc4ccc5c(c4)OCO5)C(=O)[C@@H]3CC[C@@H]12 | -0.846 | 0.564 (inactive) | -0.681 (inactive) | 0.621 (inactive) | 0.221 | 0.446 (inactive) | -0.116 | 0.652 | 0.676 | -0.0731 | 0.382 | -0.0574 | -0.528 | -0.5 (inactive) | 0.515 | 0.719 | 0.523 | 0.579 | 0.615 | -0.513
